Measurements: ChEMBL document CHEMBL2218924, “A broad activity screen in support of a chemogenomic map for kinase signalling research and drug discovery” (Biochem J, 2013)

Columns and labels:
[1] = target: Serine/threonine-protein kinase SIK1 (Homo sapiens) (UniProt P57059); conditions: at 10 µM
[2] = target: SRSF protein kinase 1 (Homo sapiens) (UniProt Q96SB4); conditions: at 1 µM
[3] = target: SRSF protein kinase 1 (Homo sapiens) (UniProt Q96SB4); conditions: at 10 µM
[4] = target: SRSF protein kinase 2 (Homo sapiens) (UniProt P78362); conditions: at 1 µM
[5] = target: SRSF protein kinase 2 (Homo sapiens) (UniProt P78362); conditions: at 10 µM
[6] = target: Serine/threonine-protein kinase 33 (Homo sapiens) (UniProt Q9BYT3); conditions: at 1 µM
[7] = target: Serine/threonine-protein kinase 33 (Homo sapiens) (UniProt Q9BYT3); conditions: at 10 µM
[8] = target: Serine/threonine-protein kinase PLK2 (Homo sapiens) (UniProt Q9NYY3); conditions: at 1 µM
[9] = target: Serine/threonine-protein kinase PLK2 (Homo sapiens) (UniProt Q9NYY3); conditions: at 10 µM
[10] = target: Tyrosine-protein kinase SYK (Homo sapiens) (UniProt P43405); conditions: at 1 µM

Serine/threonine-protein kinase PLK2 (Homo sapiens), sequence (Q9NYY3 whole entry, looked up): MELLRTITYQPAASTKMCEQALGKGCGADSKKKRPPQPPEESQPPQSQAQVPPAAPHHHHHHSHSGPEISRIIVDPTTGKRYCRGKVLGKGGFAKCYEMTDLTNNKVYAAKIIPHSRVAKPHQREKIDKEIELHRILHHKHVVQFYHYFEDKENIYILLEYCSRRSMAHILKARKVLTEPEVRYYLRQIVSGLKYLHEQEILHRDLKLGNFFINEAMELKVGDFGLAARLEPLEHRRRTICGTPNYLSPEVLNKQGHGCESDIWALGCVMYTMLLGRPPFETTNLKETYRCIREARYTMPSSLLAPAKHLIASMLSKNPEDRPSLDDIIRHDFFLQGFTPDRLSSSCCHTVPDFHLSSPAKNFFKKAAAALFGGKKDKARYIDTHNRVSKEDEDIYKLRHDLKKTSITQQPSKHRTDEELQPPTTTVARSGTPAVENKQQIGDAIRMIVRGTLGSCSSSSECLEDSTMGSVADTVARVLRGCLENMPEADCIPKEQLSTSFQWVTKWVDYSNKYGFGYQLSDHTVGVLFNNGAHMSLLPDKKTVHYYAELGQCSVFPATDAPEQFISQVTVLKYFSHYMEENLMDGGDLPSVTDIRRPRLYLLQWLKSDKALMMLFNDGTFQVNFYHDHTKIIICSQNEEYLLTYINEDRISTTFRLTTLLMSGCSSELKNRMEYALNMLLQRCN
Serine/threonine-protein kinase SIK1 (Homo sapiens), sequence (P57059 whole entry): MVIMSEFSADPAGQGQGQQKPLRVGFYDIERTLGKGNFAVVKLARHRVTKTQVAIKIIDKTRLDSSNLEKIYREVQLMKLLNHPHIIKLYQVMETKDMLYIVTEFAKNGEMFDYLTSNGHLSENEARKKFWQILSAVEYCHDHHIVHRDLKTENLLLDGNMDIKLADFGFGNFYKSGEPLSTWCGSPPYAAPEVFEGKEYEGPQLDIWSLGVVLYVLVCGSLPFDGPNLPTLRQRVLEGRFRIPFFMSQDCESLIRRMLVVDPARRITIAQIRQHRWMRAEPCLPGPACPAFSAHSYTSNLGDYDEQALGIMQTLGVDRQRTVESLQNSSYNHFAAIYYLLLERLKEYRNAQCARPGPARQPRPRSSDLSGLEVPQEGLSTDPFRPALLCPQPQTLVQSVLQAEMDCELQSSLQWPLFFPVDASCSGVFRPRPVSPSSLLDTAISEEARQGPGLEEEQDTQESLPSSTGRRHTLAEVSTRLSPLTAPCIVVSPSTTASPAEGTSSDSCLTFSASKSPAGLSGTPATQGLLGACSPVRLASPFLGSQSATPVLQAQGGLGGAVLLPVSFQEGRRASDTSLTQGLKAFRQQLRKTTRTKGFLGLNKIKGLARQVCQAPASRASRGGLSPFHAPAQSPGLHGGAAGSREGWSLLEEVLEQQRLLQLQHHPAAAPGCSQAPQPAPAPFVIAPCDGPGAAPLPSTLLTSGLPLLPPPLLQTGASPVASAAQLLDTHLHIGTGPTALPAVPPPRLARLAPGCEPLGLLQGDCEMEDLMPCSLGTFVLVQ
SRSF protein kinase 1 (Homo sapiens), sequence (Q96SB4 whole entry): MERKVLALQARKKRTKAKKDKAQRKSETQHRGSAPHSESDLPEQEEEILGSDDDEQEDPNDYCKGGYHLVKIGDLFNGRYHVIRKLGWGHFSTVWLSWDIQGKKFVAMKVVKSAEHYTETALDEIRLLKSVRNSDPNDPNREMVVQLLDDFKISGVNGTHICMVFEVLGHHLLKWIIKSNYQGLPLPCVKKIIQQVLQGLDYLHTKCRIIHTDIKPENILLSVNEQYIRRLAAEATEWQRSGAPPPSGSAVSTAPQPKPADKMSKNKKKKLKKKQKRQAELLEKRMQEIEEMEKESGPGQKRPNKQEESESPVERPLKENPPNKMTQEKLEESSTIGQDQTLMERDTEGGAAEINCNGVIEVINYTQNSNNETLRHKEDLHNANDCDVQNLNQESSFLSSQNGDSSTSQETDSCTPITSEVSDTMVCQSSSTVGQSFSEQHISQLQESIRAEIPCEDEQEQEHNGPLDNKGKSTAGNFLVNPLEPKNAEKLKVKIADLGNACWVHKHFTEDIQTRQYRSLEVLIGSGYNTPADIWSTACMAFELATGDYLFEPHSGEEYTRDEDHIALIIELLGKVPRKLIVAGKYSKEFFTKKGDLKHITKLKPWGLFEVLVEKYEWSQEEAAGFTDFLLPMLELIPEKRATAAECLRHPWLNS
SRSF protein kinase 2 (Homo sapiens), sequence (P78362 whole entry, looked up): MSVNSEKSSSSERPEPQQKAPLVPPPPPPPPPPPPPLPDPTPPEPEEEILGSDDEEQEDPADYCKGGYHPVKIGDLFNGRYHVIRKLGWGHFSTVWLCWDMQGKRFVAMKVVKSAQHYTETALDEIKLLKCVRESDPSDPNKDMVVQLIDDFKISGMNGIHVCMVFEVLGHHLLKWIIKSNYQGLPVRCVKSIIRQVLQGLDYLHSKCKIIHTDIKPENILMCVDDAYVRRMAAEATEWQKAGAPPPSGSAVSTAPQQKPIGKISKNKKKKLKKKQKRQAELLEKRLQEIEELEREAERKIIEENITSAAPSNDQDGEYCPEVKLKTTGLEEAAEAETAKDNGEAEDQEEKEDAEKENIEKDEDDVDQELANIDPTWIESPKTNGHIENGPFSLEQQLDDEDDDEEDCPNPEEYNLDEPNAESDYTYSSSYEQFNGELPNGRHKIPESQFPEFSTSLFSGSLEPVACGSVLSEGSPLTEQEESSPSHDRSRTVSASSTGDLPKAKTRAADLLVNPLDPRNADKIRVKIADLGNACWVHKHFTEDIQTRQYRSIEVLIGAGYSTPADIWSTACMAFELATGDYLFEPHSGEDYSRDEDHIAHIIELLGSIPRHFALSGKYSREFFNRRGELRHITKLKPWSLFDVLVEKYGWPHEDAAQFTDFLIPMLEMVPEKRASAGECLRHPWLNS
Serine/threonine-protein kinase 33 (Homo sapiens), sequence (Q9BYT3 whole entry, looked up): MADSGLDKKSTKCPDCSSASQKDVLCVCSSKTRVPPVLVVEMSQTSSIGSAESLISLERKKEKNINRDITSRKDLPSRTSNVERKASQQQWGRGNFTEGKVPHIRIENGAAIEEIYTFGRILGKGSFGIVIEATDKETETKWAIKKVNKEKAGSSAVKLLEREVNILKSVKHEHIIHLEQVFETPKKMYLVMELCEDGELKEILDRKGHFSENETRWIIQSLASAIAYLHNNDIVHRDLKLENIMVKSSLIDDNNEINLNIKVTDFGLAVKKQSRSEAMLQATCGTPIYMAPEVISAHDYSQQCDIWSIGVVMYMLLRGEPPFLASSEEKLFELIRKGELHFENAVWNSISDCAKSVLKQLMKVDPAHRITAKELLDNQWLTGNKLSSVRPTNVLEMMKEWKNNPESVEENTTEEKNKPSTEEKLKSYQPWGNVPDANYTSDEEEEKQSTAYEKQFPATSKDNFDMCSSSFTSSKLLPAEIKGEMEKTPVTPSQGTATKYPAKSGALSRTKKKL

SMILES | residual activity [1] [%] | residual activity [2] [%] | residual activity [3] [%] | residual activity [4] [%] | residual activity [5] [%] | residual activity [6] [%] | residual activity [7] [%] | residual activity [8] [%] | residual activity [9] [%] | residual activity [10] [%]
Oc1ccc(Nc2nc(-c3ccc(Cl)cc3)cs2)cc1 | 111 | 105 | 111 | 116 | 87 | 105 | 100 | 110 | 100 | 117
Nc1cccc(-c2cc3c(Oc4cccc(O)c4)ncnc3[nH]2)c1 | 2 | 103 | 80 | 101 | 71 | 90 | 61 | 96 | 65 | 18
Oc1ccc(-c2nc(-c3ccc(F)cc3)c(-c3ccncc3)[nH]2)cc1 | 65 | 123 | 110 | 118 | 76 | 105 | 94 | 105 | 104 | 109
O=C1NC(=O)/C(=C\c2ccc3nccnc3c2)S1 | 83 | 99 | 49 | 96 | 58 | 86 | 53 | 94 | 73 | 104
Nc1nc(Nc2ccc(S(N)(=O)=O)cc2)nn1C(=S)Nc1c(F)cccc1F | -2 | -2 | 7 | 3 | -3 | 77 | 26 | 71 | 26 | 16
COc1ccc(C(=O)Nc2sc3c(c2C(N)=O)CCCC3)cc1OC | 91 | 84 | 95 | 89 | 89 | 91 | 97 | 98 | 97 | 126
Oc1c2ccccc2c2c3c(cccc13)N=N2 | 48 | 98 | 87 | 97 | 57 | 61 | 16 | 85 | 61 | 
CCC(=O)Nc1ccc2ncnc(Nc3cccc(Br)c3)c2c1 | 13 | 102 | 98 | 89 | 74 | 91 | 98 | 104 | 98 | 125
O=C1c2ccccc2-[n+]2ccc3c([nH]c4ccccc43)c21 | 104 | 90 | 93 | 101 | 87 | 86 | 86 | 95 | 101 | 93
Nc1n[nH]c2nnc(-c3c(-c4ccccc4)nn4ccccc34)cc12 | 63 | 92 | 69 | 100 | 83 | 96 | 86 | 99 | 96 | 92
O=Nc1c(-c2c(O)[nH]c3ccccc23)[nH]c2ccccc12 | 8 | 90 | 66 | 96 | 67 | 43 | 8 | 97 | 82 | 49
Cc1cc2ncc(-c3ccccc3)nc2cc1C | 110 | 108 | 97 | 104 | 102 | 100 | 98 | 101 | 106 | 125
CO[C@H]1C[C@@H]2CC[C@@H](C)[C@@](O)(O2)C(=O)C(=O)N2CCCC[C@H]2C(=O)O[C@H]([C@H](C)C[C@@H]2CC[C@@H](O)[C@H](OC)C2)CC(=O)[C@H](C)/C=C(\C)[C@@H](O)[C@@H](OC)C(=O)[C@H](C)C[C@H](C)/C=C/C=C/C=C/1C | 81 | 103 | 108 | 99 | 92 | 92 | 107 | 104 | 103 | 106
COc1cc2ncnc(N3CCN(C(=O)Nc4ccc(Oc5ccccc5)cc4)CC3)c2cc1OC | 87 | 103 | 105 | 102 | 95 | 88 | 96 | 107 | 101 | 101
Cn1nc2c3c(cccc31)C(=O)c1ccccc1-2 | 64 | 101 | 89 | 100 | 71 | 87 | 74 | 100 | 89 | 96
CC#CC(=O)Nc1cc2c(Nc3ccc(F)c(Cl)c3)ncnc2cn1 | 77 | 91 | 100 | 88 | 88 | 94 | 98 | 97 | 93 | 117
